Hit rate of the full screen: of about 290,000 compounds, about 3,000 (1%) were called active. Cut-off read from the data, not from the text of the source: active = inhibition mostly above about 36% (no sharp cut-off); inactive = mostly below about 34%. This excerpt belongs to a sample that is enriched for actives.

This assay in a line: inhibition of NOD1-driven NF-kB reporter – cell-based, luminescence, uHTS, primary screen (AID 1578).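 Note: HEK-293T reporter cells stimulated with the NOD1 agonist gamma-tri-DAP.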 The settings on record: NOD1-driven NF-kB luciferase reporter cells, at 4 µM, stronger effect = higher value.
`Cc1ccc(S(=O)(=O)N(CC(=O)N/N=C/c2cccc(C)c2)c2cccc3cccnc23)cc1`: the inhibition was -9% (inactive). `CCc1ccc(NC(=O)CSc2nnnn2-c2cccnc2)cc1`: the inhibition was -28.4% (inactive). The figure for `CC1=CC(=C2C(=O)c3ccccc3C2=O)C=C(C)N1C` is -1.3% (inactive).

Turning to `Cc1ccc(OCC(=O)N2CCc3ccccc3C2)cc1`, the inhibition was 4.6% (inactive).

Regarding `Fc1ccc2c(c1)C(c1ccncc1)=NNC(c1ccccc1)=N2`, the inhibition was 16% (inactive). In the case of `O=C(CN1C(=O)c2ccccc2C1=O)Nc1cc([N+](=O)[O-])ccc1O`, the inhibition was -38.7% (inactive). Regarding `COC(=O)c1cc(C)nc2c1C(=O)C(=O)C=C2N1CCOCC1`, the inhibition is -6.2% (inactive).

With `CCOC(=O)CNC(c1ccccc1)c1cc(Br)ccc1NC(C)=O` (stereo not given), the inhibition is -27.2% (inactive). As for `O=C(NCc1cn2ccccc2n1)c1ccco1`, the inhibition is 54% (active). The figure for `COc1ccccc1/C=C/CN1CC(C)OC(C)C1` (stereo not given) is -19.9% (inactive); for `Clc1ccc(C2=NN(c3ccccc3)C(c3ccco3)C2)cc1` (stereo not given) it is -9.1% (inactive).

`Nc1ccc(-c2nc3ccc(N)cc3s2)cc1`: the inhibition is -7.4% (inactive). The figure for `COC(=O)N/N=C/c1cc(Cl)cc(Cl)c1OCc1ccccc1F` is -1.4% (inactive); for `Oc1ccc(Cl)cc1C=Nc1ccc2c3c(cccc13)CC2` it is 38.7% (inactive). Regarding `CCOC(=O)C1=C(C)N=c2s/c(=C/c3ccccc3)c(=O)n2C1c1ccc(OC)c(OC)c1` (stereo not given), the inhibition was -27.7% (inactive).

With `Cc1cccc(NC(=S)N/N=C/c2cccn2Cc2ccc(F)cc2)c1`, the inhibition is 23.3% (inactive). Take `CCc1cccc(NC(=O)c2cnn(-c3ccccc3)c2C)c1`: the inhibition is -1.5% (inactive). Regarding `COc1ccccc1CNc1ncnc2cc(OC)c(OC)cc12`, the inhibition was -12.1% (inactive). Turning to `O=C(CN1CCOCC1)N/N=C/c1ccc(-c2cccc(Cl)c2Cl)o1`, the inhibition is -9.3% (inactive). On to `O=C(c1ccc(S(=O)(=O)Cc2ccccc2F)c([N+](=O)[O-])c1)N1CCCCCC1`, for which the inhibition was 1% (inactive). As for `COc1ccc(-n2c(Cc3cccn3C)nnc2SCC(=O)Nc2ccccc2OC)cc1`, the figure is 55% (inactive); as for `N#Cc1c(Cl)nsc1NC(=O)c1ccccc1`, 89.1% (active).

As for `COc1ccc(NC(=O)c2ccc3c(c2)NC(=O)CS3)cc1S(=O)(=O)Nc1ccc(Br)cc1`, the inhibition is 4% (inactive). For `CCCCS(=O)(=O)N1CCN(S(=O)(=O)c2ccc(Cl)s2)CC1`, the inhibition is -11% (inactive). Turning to `CC(=O)OC1C2CCC1C([N+]1(C)CCCCC1)CC2` (stereo not given), the inhibition is -31.7% (inactive).

On to `O=C(NS(=O)(=O)Nc1ccc(Br)cn1)c1c[nH]c2ccccc12`, for which the inhibition was 31.1% (inactive). As for `O=c1c(Cl)c(N2CCCCC2)cnn1-c1nc2ccccc2[nH]1`, the figure is 74.8% (active); as for `CC(C)C(=O)NC(NC(=S)Nc1ccc(S(N)(=O)=O)cc1)C(Cl)(Cl)Cl` (stereo not given), -3.2% (inactive); as for `COc1ccc(CCCC(=O)Nc2ccc(F)cc2)cc1`, 11.5% (inactive). As for `O=C(COc1ccccc1CNCc1ccccc1)Nc1ccccc1`, the inhibition was -69.5% (inactive).

As to `CC1CCN(C(=O)COc2cccc3c2CCN(Cc2ccccc2)C3=O)CC1`, the inhibition was -16% (inactive). For the compound `CCCn1nc([N+](=O)[O-])c(C(C#N)c2nc3ccccc3o2)c(Cl)c1=O` (stereo not given), the inhibition was 80.5% (active). As for `CCCc1[nH][nH]c(=O)c1C(c1ccc(Cl)cc1)C(C#N)C#N` (stereo not given), the inhibition was 3.7% (inactive). The figure for `O=C1C(=O)N(CCCN2CCOCC2)C(c2ccc([N+](=O)[O-])cc2)/C1=C(/O)c1ccc2c(c1)OCO2` (stereo not given) is -24.9% (inactive).

For the compound `CCCNC(=O)c1ccc(S(=O)(=O)c2ccc(OC)cc2)c([N+](=O)[O-])c1`, the inhibition was 63.9% (active).

For `COC(=O)c1ccc(NC(=O)NCCCl)cc1`, the inhibition was -34.1% (inactive). On to `CC(=O)Nc1ccc(NC(=O)c2ccc(CN3CCc4ccccc4C3)cc2)cc1`, for which the inhibition was 21.2% (inactive). As for `O=C(/C=C/c1ccccc1)Nc1ncn[nH]1`, the inhibition is 59.8% (active). With `CC1(C)CC(=O)C=C(Nc2cc(-c3ccccc3)[nH]n2)C1`, the inhibition was -25.9% (inactive). The figure for `CC(C)[C@H](NC(=O)N1CCn2c1nc1ccccc12)C(=O)N[C@H](C(=O)O)c1ccccc1` is 68.4% (active).

For the compound `Cc1ccc(C(=O)CSc2nc(C)cc(=O)[nH]2)cc1`, the inhibition is -3.4% (inactive).

`NC(=O)NC(=O)CSc1ccccc1`: the inhibition was -37.5% (inactive).

On to `O=C(Nc1ccccc1)Nc1cc(OCC(F)(F)F)cc(OCC(F)(F)F)c1`, for which the inhibition is -5.2% (inactive). As for `O=C(O)CCC(=O)N1N=C(c2ccco2)CC1c1cccs1` (stereo not given), the inhibition is -15.2% (inactive). In the case of `CCC(C)Oc1cc(-c2ccnc(Nc3cccc(Cl)c3)n2)ccn1` (stereo not given), the inhibition is 47% (active). Take `O=C(Cn1ncc2c([nH]c3ccccc32)c1=O)Nc1cccnc1`: the inhibition is 55.7% (active).

On to `CCOC(=O)c1sc(NC(=O)c2cccc(S(=O)(=O)N3CCc4ccccc43)c2)c(C#N)c1C`, for which the inhibition was 79.7% (active). The figure for `COc1ccc(OC)c(NC(=O)CSc2nncc3ccc(OC)c(OC)c23)c1` is 1% (inactive); for `N#CCSc1nnc(-c2ccc3c(c2)OCO3)o1` it is -37.8% (inactive); for `COc1ccc(-c2nnc3n2N=C(C)CS3)cc1` it is 8.4% (inactive). For `CCN(CC)NC(=O)Nc1ccccc1`, the inhibition was 1.7% (inactive). Regarding `CCOc1ccc(-c2nc(N)ncc2-c2ccc(Cl)cc2)c(O)c1`, the inhibition is 34.1% (active).

On to `COc1cccc(C(=O)N2CCC(n3nccc3NC(=O)CCOc3ccccc3)CC2)c1`, for which the inhibition was -25.4% (inactive). Take `Cc1onc(-c2ccccc2)c1C(=O)N/N=C(\N)COc1ccc(Cl)cc1`: the inhibition is -17.2% (inactive). The figure for `CC(=O)Nc1ccc(NC(=O)c2cc(=O)c3cc(C)c(C)cc3o2)cc1` is -7.3% (inactive); for `Cc1csc2ncnc(NCCc3ccccn3)c12` it is 37% (inactive). Regarding `Cc1nonc1NC(=O)CSc1ccccn1`, the inhibition is 4% (inactive). Turning to `N#Cc1cc(C(=O)c2ccccc2O)cn(-c2nccs2)c1=O`, the inhibition was -9.7% (inactive). Regarding `COc1ccc(-c2csc3ncnc(Cl)c23)cc1`, the inhibition is -16.4% (inactive).

As to `COc1ccc(NC(=S)NCCc2c[nH]c3ccccc23)c(OC)c1`, the inhibition was 17.2% (inactive).

Turning to `O=c1c2c(nc3cc(-c4ccc(F)cc4)[nH]n13)CCC2`, the inhibition is 62.6% (active). As for `c1ccc(CNc2ncnc3ccccc23)cc1`, the inhibition is -16.1% (inactive).

As for `C=CCOc1ccccc1CNCc1ccc(F)cc1`, the inhibition is -24% (inactive). As for `CCOc1ccc(NC(=O)C2CC(=O)N(C)C(=Nc3ccc4c(c3)OCO4)S2)cc1` (stereo not given), the figure is -34.5% (inactive); as for `CCc1ccc(C(=O)/C=C/Nc2ccc(S(=O)(=O)Nc3cnc4ccccc4n3)cc2)cc1`, 4% (inactive); as for `CN(CC(=O)Nc1ccc(Cl)c(C(F)(F)F)c1)C(=O)CC1Sc2ccccc2NC1=O` (stereo not given), -18.8% (inactive). With `COc1cccc(/C=C/c2ccc3cccc(O)c3n2)c1`, the inhibition is 7.9% (inactive). For the compound `CC(C)CN=C(NS(=O)(=O)c1ccccc1)C(Cl)(Cl)Cl`, the inhibition is 34.3% (inactive). As for `Cn1c(/C(C#N)=C(\O)c2ccc(Cl)s2)nc2ccccc21`, the figure is 11.7% (inactive). The figure for `S=c1sc2c(N3CCOCC3)ncnc2n1-c1ccccc1` is 9% (inactive); for `O=C(O)c1ccc2nc(-c3ccccc3)sc2c1` it is 26.5% (inactive); for `CCOC(=O)CN1C(=O)S/C(=C/c2ccc(O)c([N+](=O)[O-])c2)C1=O` it is -4.5% (inactive). For the compound `O=C(CSc1nc(-c2ccncc2)nn1CC(=O)N1CCCCC1)NC1CCCC1`, the inhibition is -4% (inactive). As for `CC(O)c1nc2ccccc2n1CC(=O)N1CCN(c2ccccc2)CC1` (stereo not given), the inhibition is -27.8% (inactive). For the compound `O=C(CS(=O)c1ccc(C(F)(F)F)cc1[N+](=O)[O-])Oc1ccccc1` (stereo not given), the inhibition was 21.2% (inactive). Regarding `CCCCCCCCCC[N+](C)(C)CC/C=C1/c2ccccc2Sc2ccc(Cl)cc21`, the inhibition is -0.8% (inactive).

As to `CCN(CC)S(=O)(=O)c1ccc(N2CCOCC2)c(NC(=O)c2ccc3ccccc3c2)c1`, the inhibition was -17% (inactive). Turning to `COc1cc(-c2nc(-c3ccccn3)no2)cc(OC)c1OC`, the inhibition was -30.9% (inactive). As for `CC(C)(C)C(=O)NC(NC(=S)Nc1sc2c(c1C#N)CCCC2)C(Cl)(Cl)Cl` (stereo not given), the inhibition is 46.4% (inactive). For `Clc1cncc(Cl)c1N/N=C/c1ccncc1`, the inhibition was 75.3% (active). The figure for `COc1ccc(OCCC(=O)N2CCOCC2)cc1` is -24% (inactive); for `COc1ccc2[nH]c3c4c(ccc3c2c1)C(=O)C=CC4=O` it is 51% (active); for `COCCNC(=S)N(CCc1c(C)[nH]c2ccccc12)Cc1ccco1` it is -30.2% (inactive). For the compound `O=C(O)/C(=C\c1cccs1)Sc1nnc(-c2ccc(F)cc2)o1`, the inhibition was -11.6% (inactive).

On to `O=C(O)c1c2c(nc3ccccc13)/C(=C/c1ccc(O)cc1)CCC2`, for which the inhibition was -23.9% (inactive).

On to `Cc1ccc(C(=O)COC(=O)c2ccc(-c3cnc4ccccc4n3)cc2)cc1C`, for which the inhibition is -22.2% (inactive). On to `O=C(CN1C(=O)S/C(=C\c2cccs2)C1=O)Nc1ccc(O)cc1C(=O)O`, for which the inhibition was 38.9% (inactive). With `CN(CC(=O)Nc1ccccc1Cl)C(=O)c1cc(=O)[nH]c2ccccc12`, the inhibition was -12.4% (inactive). In the case of `O=C(NCCCNC(=O)c1c(F)cccc1F)c1c(F)cccc1F`, the inhibition is 1.4% (inactive). `Cc1nn(Cc2c(F)c(F)c(F)c(F)c2F)c(C)c1NC(=O)c1c([N+](=O)[O-])c(C)nn1C`: the inhibition was 10.1% (inactive).

For the compound `Cc1ccc(NC(=O)C2CC(=O)n3ncnc3N2)cc1C` (stereo not given), the inhibition was -33.1% (inactive). As to `CCOC(=O)c1ccc(N=c2ssnc2Cl)cc1`, the inhibition was -21.1% (inactive). Turning to `CCn1ncc([N+](=O)[O-])c1C(=O)n1nc(C)cc1C`, the inhibition was -22.7% (inactive).

In the case of `COc1ccc(NC(=O)Cn2c3ccc(OC)cc3c3nc4n(c(=O)c32)CCS4)cc1`, the inhibition was -15.9% (inactive). Regarding `CCCCOc1ccc(CSc2nc(C)[nH]c2[N+](=O)[O-])cc1[N+](=O)[O-]`, the inhibition is 39.8% (active).

For the origin of these results see PubChem BioAssay AID1578 (Sanford-Burnham Center for Chemical Genomics, 2009).
